The source of these data is PubChem BioAssay (Tox21).

Each structure is given as a SMILES string. Values without a mark were called inactive. Results filed as inconclusive are left out. Calls of active or inactive are those of the source. Unless noted, the call rests on the fitted dose curve; in most records, active means well fitted curve in the direction sought with a large enough effect in the repeat runs; inconclusive means weak or mixed curves; inactive means no such curve, though single readings can be large; an effect the other way counts as inactive or inconclusive.

Assay [1] can be described thus: A CellTox Green Cytotoxicity Assay to monitor cytotoxicity in HEK293 cells - 32 hour (AID 1224881). Further: nearly all actives have a fitted effect of over 40% in size. Further: potency means the concentration at half of the fitted maximal effect. The method, boiled down:
(§1)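 Each value comes from one timepoint of a single continuous run in which HEK293 cells with CellTox Green were exposed to compound for up to 40 h at 37 C, dye fluorescence rising with cell death.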

The nature of assay [2]: A CellTox Green Cytotoxicity Assay to monitor cytotoxicity in HepG2 cells - 0 hour (AID 1224882). Further: nearly all actives have a fitted effect of over 35% in size. The method, boiled down: (§2)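 Continuous culture of HepG2 cells with a membrane-impermeant DNA dye; rising fluorescence marks dead cells. Compound exposure lasted up to 40 h at 37 C, with reads every 8 h from 0 h.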
A short description of assay [3]: A CellTox Green Cytotoxicity Assay to monitor cytotoxicity in HEK293 cells - 8 hour (AID 1224884). Further: nearly all actives have a fitted effect of over 35% in size. Put shortly: as §1
Assay [4] in a line: A CellTox Green Cytotoxicity Assay to monitor cytotoxicity in HEK293 cells - 16 hour (AID 1224888). Further: nearly all actives have a fitted effect of over 35% in size. The method, boiled down:
as §1

Assay [5] is described as follows: qHTS RealTime-Glo MT Cell Viability Assay in HepG2 cells - 0 hour (AID 1224889). Further: nearly all actives have a fitted effect of over 50% in size. Put shortly: (§3)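 Compound treatment began 5 h after plating HepG2 cells (600/well) with NanoLuc luciferase and prosubstrate. Plates stayed at 37 C for 40 h; luminescence was captured at six time points, 0 h through 40 h.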
Assay [6] in a line: A CellTox Green Cytotoxicity Assay to monitor cytotoxicity in HepG2 cells - 8 hour (AID 1224890). Further: nearly all actives have a fitted effect of over 45% in size. The method, boiled down: as §2
In assay [7] the target is Estrogen receptor (Homo sapiens) (UniProt P03372). As to the kind of experiment: qHTS assay to identify small molecule antagonists of the estrogen receptor alpha (ER-alpha) signaling pathway using the BG1 cell line in the presence of 0.1 nM 17-beta-estradiol (AID 1259244). Further: nearly all actives have a fitted effect of over 50% in size. Further: potency means the concentration at half of the fitted maximal effect. The method, boiled down: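 Quantitative high-throughput screen in VM7Luc4E2 cells: compound plus 0.1 nM E2 (final), 22 h, 37C, 5% CO2; ONE-Glo added, 30 min room temperature, luminescence measured.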

A short description of assay [8]: qHTS assay to identify small molecule phospholipidosis (PLD) inducers (AID 1259344; active means well fitted curve in the direction sought with a large enough effect; an effect the other way counts as inactive or inconclusive). The method, boiled down:
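HepG2 cells grown on collagen I take up LipidTOX Red while exposed to compound for 24 h; after fixation they are imaged at 20x and pit metrics are extracted.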
A general note: qHTS replaces the single test concentration by a dilution series.

Assay [9] can be described thus: qHTS assay to identify small molecule HDAC inhibitors (AID 1259364). Further: nearly all actives have a fitted effect of over 45% in size. Further: potency means the concentration at half of the fitted maximal effect. The method, boiled down: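 Endogenous HDAC class I/II activity was measured in wild-type HCT-116 cells by HDAC-Glo luminescence after 2 h compound treatment.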
A short description of assay [10]: qHTS assay to identify small molecule HDAC inhibitors - cell viability counter screen (AID 1259365). Further: series mostly up to about 92 µM; nearly all actives have a fitted effect of over 50% in size. The method, boiled down: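 HCT-116 (wild type), 1,500 cells/well, overnight 37C/5% CO2; compound in DMSO 2hr; CellTiter-Glo 30min RT; luminescence read.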
The nature of assay [11]: qHTS assay to identify small molecule agonists of the sonic hedgehog signaling (Shh) pathway - cell viability counter screen (AID 1259366). Further: nearly all actives have a fitted effect of over 50% in size. Further: potency means the concentration at half of the fitted maximal effect. The method, boiled down: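 CellTiter-Fluor fluorescence read-out, 1 hr at 37C, added after 23hr compound exposure. Cells: 3T3 Gli1-Luc, an NIH/3T3 clone with stably integrated Gli1-Luc reporter, plated 4hr before compound.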
Assay [12] can be described thus: qHTS assay to identify small molecule antagonists of the sonic hedgehog signaling (Shh) pathway - cell viability counter screen (AID 1259367). Further: nearly all actives have a fitted effect of over 55% in size. Further: potency means the concentration at half of the fitted maximal effect. Put shortly: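 After a 4 hr settling period, 3T3 Gli1-Luc cells were treated with DMSO-dissolved chemicals and conditioned medium, kept 24 hr at 37C in 5% CO2, and assayed for viability by CellTiter-Fluor fluorescence following 1 hr reagent incubation.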

The nature of assay [13]: qHTS assay to identify small molecule agonists of the sonic hedgehog signaling (Shh) pathway (AID 1259368; calls by dose curve; further: nearly all actives have a fitted effect of over 15% in size; further: potency means the concentration at half of the fitted maximal effect). Put shortly: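 Luminescent signal was taken as a measure of Gli1-controlled luciferase expression in stably transfected NIH/3T3-derived cells that had been treated for 24 hr with compounds delivered in DMSO.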
The nature of assay [14]: A CellTox Green Cytotoxicity Assay to monitor cytotoxicity in HepG2 cells - 32 hour (AID 1224883). Further: nearly all actives have a fitted effect of over 50% in size. Put shortly: as §2
Assay [15] in a line: qHTS assay to identify small molecule antagonists of the estrogen receptor alpha (ER-alpha) signaling pathway using the BG1 cell line in the presence of 0.1 nM 17-beta-estradiol - cell viability counter screen (AID 1259241). Further: nearly all actives have a fitted effect of over 40% in size. Further: potency means the concentration at half of the fitted maximal effect. Put shortly:
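Live-cell protease activity (CellTiter-Fluor fluorescence, 30 min) was read in the same wells after VM7Luc4E2 cells had been exposed to compounds with 0.1 nM 17beta-estradiol for 22 hr at 37C.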

Assay [16] can be described thus: qHTS RealTime-Glo MT Cell Viability Assay in HEK293 cells - 24 hour (AID 1224886). Further: nearly all actives have a fitted effect of over 50% in size. Further: potency means the concentration at half of the fitted maximal effect. Put shortly: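 Quantitative high-throughput screen of the Tox21 10K library in HEK293: cells and RealTime-Glo reagents plated together, compound added at 5 h, luminescence monitored through 40 h at 37 C.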
Assay [17] is described as follows: qHTS RealTime-Glo MT Cell Viability Assay in HEK293 cells - 8 hour (AID 1224887). Further: nearly all actives have a fitted effect of over 50% in size. Further: potency means the concentration at half of the fitted maximal effect. Put shortly: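 qHTS format; HEK293 cells with NanoLuc/prosubstrate reagent, 37 C/5% CO2 for 5 h pre-dosing; compounds 23 nL in DMSO; luminescence at each time point reflects viable cells.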
The nature of assay [18]: qHTS assay to identify small molecule antagonists of the androgen receptor (AR) signaling pathway using the MDA cell line in the presence of 0.5 nM R1881 - cell viability counter screen (AID 1259242). Further: nearly all actives have a fitted effect of over 45% in size. The method, boiled down: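 Fluorescence from CellTiter-Fluor, which reports protease activity of live cells, was read 30 min after reagent addition to MDA-kb2 cells that had been incubated 16 hr with compound and 0.5 nM R1881.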

The nature of assay [19]: qHTS RealTime-Glo MT Cell Viability Assay in HepG2 cells - 16 hour (AID 1224885). Further: nearly all actives have a fitted effect of over 50% in size. Put shortly: as §3

Estrogen receptor (Homo sapiens), sequence (P03372 whole entry, looked up): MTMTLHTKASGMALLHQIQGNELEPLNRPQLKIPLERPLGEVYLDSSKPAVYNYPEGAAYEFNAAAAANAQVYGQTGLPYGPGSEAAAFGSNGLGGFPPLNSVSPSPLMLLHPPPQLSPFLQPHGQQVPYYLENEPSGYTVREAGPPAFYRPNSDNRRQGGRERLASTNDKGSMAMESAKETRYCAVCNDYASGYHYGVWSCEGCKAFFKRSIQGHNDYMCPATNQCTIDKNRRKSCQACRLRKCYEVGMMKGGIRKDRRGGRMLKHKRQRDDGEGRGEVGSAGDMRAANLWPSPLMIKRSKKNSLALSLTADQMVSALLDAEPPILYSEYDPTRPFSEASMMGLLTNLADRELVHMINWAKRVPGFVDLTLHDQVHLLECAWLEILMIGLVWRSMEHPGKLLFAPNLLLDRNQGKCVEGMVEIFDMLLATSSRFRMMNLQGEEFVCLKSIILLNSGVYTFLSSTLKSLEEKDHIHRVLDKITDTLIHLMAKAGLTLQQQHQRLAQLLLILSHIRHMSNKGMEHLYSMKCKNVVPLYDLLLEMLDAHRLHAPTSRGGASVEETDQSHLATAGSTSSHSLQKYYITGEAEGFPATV

For `Nc1ccc(N=Nc2ccccc2)cc1`, the Potency result in [1], in assay [2], in assay [3], in assay [4], in assay [5] and in assay [6] was “inactive” in each case. In addition, the Potency entry in [7] and in [10] was “inactive” in each case. Besides, the compound was classed as inactive in [8]. Moreover, the Potency in assay [9] is 8.63 µM (active); in [11] it was 15.4 µM (active); in assay [12] it was 3.44 µM (active); in assay [13], 4.86 µM (active).

Regarding `CCOP(=S)(NC(C)C)Oc1ccccc1C(=O)OC(C)C` (stereo not given), the Potency entry in [1], in assay [2], in assay [14], in assay [4], in assay [5] and in [6] was “inactive” in each case. Moreover, the Potency entry in assay [15], in assay [9], in assay [10], in assay [11] and in assay [13] was “inactive” throughout.

As for `Cc1cc(C2CC2)nc(Nc2ccccc2)n1`, the Potency result in assay [1], in assay [2], in assay [3], in [5], in assay [15] and in [18] was “inactive” in each case. In addition, the Potency entry in assay [7], in assay [10] and in [13] was “inactive” each time. In addition, the Potency in assay [16] is 24.5 µM (active); in assay [17] it was 21.9 µM (active); in assay [9], 24.3 µM (active); in assay [11], 48.6 µM (active).

`N#Cc1c[nH]cc1-c1cccc2c1OC(F)(F)O2`: the Potency entry in assay [1], in [2], in assay [3], in [19], in [4] and in [5] was “inactive” each time. In addition, the Potency result in assay [6], in assay [15], in assay [18], in assay [9], in assay [10] and in [12] was “inactive” throughout. Further, the Potency entry in assay [13] is “inactive”. Moreover, the Potency in assay [7] was 24.3 µM (active).

Take `O=C(NC(=O)c1c(F)cccc1F)Nc1ccc(Oc2ccc(C(F)(F)F)cc2Cl)cc1F`: the Potency entry in assay [1], in assay [14], in assay [3], in assay [19], in assay [4] and in assay [5] was “inactive” in each case. In addition, the Potency entry in assay [6], in assay [10], in assay [12] and in assay [13] was “inactive” throughout. For the same compound, in [16], the Potency is 24.5 µM (active).

Regarding `CNC(=O)O/N=C(\C)C(C)S(C)(=O)=O` (stereo not given), the Potency entry in assay [1], in [2], in assay [3], in assay [19], in assay [16] and in assay [17] was “inactive” throughout. For the same compound, the Potency result in assay [4], in assay [5], in assay [6], in assay [15], in [18] and in assay [9] was “inactive” in each case. For the same compound, the Potency entry in assay [10], in assay [11] and in [13] was “inactive” in each case.

`O.O.O.O.O.O.O.O=S(=O)([O-])[O-].[Co+2]`: the Potency result in assay [1], in assay [14], in [3], in assay [19], in [16] and in assay [17] was “inactive” each time. Further, the Potency entry in [4], in [6], in assay [15], in assay [18], in assay [9] and in assay [10] was “inactive” in each case. In assay [12], the Potency entry is “inactive”. Also, in assay [13], the Potency is 61.5 µM (active).

As to `NC(=O)C(Cl)Cl`, the Potency result in [1], in assay [14], in assay [3], in assay [19], in [16] and in assay [17] was “inactive” in each case. In addition, the Potency entry in [4], in assay [5], in assay [6], in assay [15], in assay [18] and in [9] was “inactive” throughout. Moreover, the Potency entry in assay [10], in assay [11], in assay [12] and in [13] was “inactive” throughout.

As for `COP(=O)(OC)Oc1ccc([N+](=O)[O-])cc1`, the Potency entry in [1], in assay [14], in assay [3], in assay [19], in [16] and in [17] was “inactive” in each case. Moreover, the Potency entry in assay [4], in [5], in [6], in assay [18], in [7] and in [10] was “inactive” throughout. Moreover, the Potency entry in [11], in assay [12] and in [13] was “inactive” each time.

Consider `c1cc[n+]2c(c1)-c1cccc[n+]1CC2`, for which the Potency entry in assay [1], in assay [14], in [3], in assay [19], in [16] and in [17] was “inactive” each time. The Potency entry in assay [4], in assay [5], in [6], in assay [18], in [9] and in assay [10] was “inactive” in each case. Besides, the Potency result in assay [12] and in [13] was “inactive” each time. Further, the Potency in assay [15] and in [7] was 26.6 µM (active) each time.

In the case of `CCOC(=O)CCN(SN(C)C(=O)Oc1cccc2c1OC(C)(C)C2)C(C)C`, the Potency entry in assay [1], in assay [14], in assay [3], in assay [19], in assay [16] and in assay [17] was “inactive” each time. Moreover, the Potency result in assay [4], in assay [5], in [6], in [15], in assay [18] and in [7] was “inactive” in each case. Further, the Potency result in assay [9], in [10], in [11], in [12] and in [13] was “inactive” throughout.

For the compound `CN=C=O`, the Potency result in assay [1], in [14], in assay [3], in assay [19], in assay [16] and in assay [17] was “inactive” each time. For the same compound, the Potency result in assay [4], in assay [5], in [6], in assay [15], in assay [18] and in assay [11] was “inactive” in each case. In addition, the Potency result in [12] and in assay [13] was “inactive” throughout.

As to `c1ccc2nc(N3CCNCC3)ccc2c1`, the Potency entry in assay [1], in assay [2], in assay [3], in assay [19], in assay [16] and in [17] was “inactive” throughout. The Potency result in assay [4], in assay [5], in [6], in assay [15], in assay [18] and in assay [7] was “inactive” throughout. The Potency result in assay [9], in assay [10], in assay [12] and in assay [13] was “inactive” in each case. In addition, in [8], the compound was classed as inactive.

For the compound `Brc1cccc(-c2ccccc2)c1`, in assay [1], the Potency is 49.3 µM (active). Also, the Potency result in [2], in [14], in assay [19], in assay [17], in [5] and in [6] was “inactive” in each case. For the same compound, the Potency entry in assay [15], in assay [18], in assay [7], in assay [9], in [10] and in assay [11] was “inactive” each time. Moreover, the Potency result in [12] and in assay [13] was “inactive” in each case.

Consider `O.O.O.O=C([O-])[C@H]([O-])[C@@H]([O-])C(=O)[O-].O=C([O-])[C@H]([O-])[C@@H]([O-])C(=O)[O-].[K+].[K+].[Sb+3].[Sb+3]`, for which the Potency entry in [1], in assay [2], in assay [17], in [4], in assay [5] and in [6] was “inactive” in each case. The Potency result in assay [7], in assay [9], in assay [10], in [11], in assay [12] and in assay [13] was “inactive” in each case. The Potency in assay [15] is 48.8 µM (active).

In the case of `CC[C@]1(O)CC[C@H]2[C@@H]3CCC4=CCCC[C@@H]4[C@H]3CC[C@@]21C`, the Potency result in assay [1], in [2], in [3], in [19], in assay [17] and in assay [4] was “inactive” throughout. Further, the Potency entry in assay [5], in [6], in [15], in assay [18], in assay [9] and in assay [10] was “inactive” throughout. Moreover, the Potency result in [11], in assay [12] and in assay [13] was “inactive” each time. Besides, the call in assay [8] was inactive.
